Assay [1] concerns Hepatitis C virus NS3 helicase. The assay can be described thus: HCV NS3 helicase inhibitors, primary screen, biochemical, fluorescence polarization, LOPAC1280 library (AID 687035; in the data active = inhibition above about 37%). To be noted: Purified HCV NS3 helicase, Cy5-dT15 ssDNA binding fluorescence polarization; stronger effect = higher value; concentration not given here. For orientation: Fluorescence polarisation rises when a labelled molecule tumbles more slowly, as on binding a larger partner.

Assay [2] in a line: Cy5 fluorescence quenching or enhancement artefacts, artefact control for HCV NS3 helicase inhibitor project, biochemical, LOPAC1280 (AID 687037). To be noted: Cy5-DNA-NS3h complex fluorescence interference counterscreen.
Assay [3] can be described thus: Cy5 fluorescence interference with SSB-bound oligo, artefact control for HCV NS3 helicase inhibitor project, biochemical, NIH Clinical Collection, E. coli SSB (AID 743268).
Assay [4] deals with Hepatitis C virus NS3 helicase. Nature of the assay: HCV NS3 helicase inhibitors, primary screen, biochemical, fluorescence polarization, NIH Clinical Collection (AID 743270). To be noted: NS3 helicase binding to Cy5-dT15 DNA, stronger effect = higher value, concentration not given here.
Assay [5] addresses Single-stranded DNA-binding protein (Escherichia coli (strain K12)) (UniProt P0AGE0). The assay can be described thus: E. coli SSB displacement from DNA, counter-screen for HCV NS3 helicase inhibitor project, biochemical, fluorescence polarization, NIH Clinical Collection (AID 743271; in the data active = inhibition above about 28%). To be noted: stronger effect = higher value, concentration not given here. A general note: A counterscreen serves to expose hits that act by an unwanted route or on another target.

The nature of assay [6]: fluorescence interference in NS3h assay format, artefact control for HCV NS3 helicase inhibitor project, biochemical, NIH Clinical Collection (AID 743272).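 Also: HCV NS3 helicase with a Cy5 labelled single stranded DNA probe.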 Conditions: fluorescence interference counterscreen, stronger effect = lower value.
Assay [7] concerns Neuropilin-2 / VEGF-C interaction (human). The assay can be described thus: inhibitors of NRP2–VEGF-C binding, biochemical, microplate binding format, z-score (AID 743281). Conditions: microplate NRP2/VEGF-C binding assay; stronger effect = lower value.
Assay [8] is described as follows: stimulators of nuclear beta-catenin in C2C12, primary screen, imaging, WNT3A-conditioned medium, mouse C2C12, NPC library (AID 1117326; in the data active = nuclear beta-catenin stimulation mostly above about 4.2%, no sharp cut-off; inactive = mostly below about 10%). To be noted: stronger effect = higher value.
Assay [9] is described as follows: stimulators of insulin release from INS-1E, primary screen, cell-based, 5 mM glucose, NPC library (AID 1117329;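 active = compound raises insulin release from rat beta cells at 5 mM glucose, no numeric limit stated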). To be noted: rat INS-1E insulin secretion, at 10 µM, stronger effect = higher value.
Assay [10] can be described thus: growth inhibition of GSK3B-pretreated HCT116 cells – cell-based, CellTiter-Glo, 0.2 to 20 µM (AID 1117336;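 active = compounds lowering colon cancer cell viability after pretreatment blocking the GSK3B kinase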). Conditions: HCT116 viability after GSK3B inhibitor, at 20 µM, stronger effect = higher value.
Assay [11] in a line: inhibition of endothelial tube formation, primary screen, imaging, VEGF stimulated, CD31 staining, tube area, NPC library (AID 1117340;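 active = compound that reduces growth-factor-driven endothelial tube area in a mixed cell culture, no cutoff stated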). To be noted: VEGF-stimulated ADSC/ECFC co-culture, at 10 µM, stronger effect = higher value.
Assay [12] can be described thus: glucagon-like peptide 1 release enhancers, primary assay, NCI-H716 cell line, NPC library (AID 1117341;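 active = compound raises GLP1 secretion from the human gut endocrine cells, with no numeric limit stated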). Conditions: NCI-H716 cells, at 10 µM, stronger effect = higher value.
Assay [13] is described as follows: HCT116 colon cancer cell growth inhibition, primary screen, CellTiter-Glo luminescence, NPC library (AID 1117342;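 active = compounds that lower survival of HCT116 colon cancer cells in the luminescence readout, no numeric limit stated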). To be noted: at 20 µM (top of the series). A general note: Cellular ATP, detected with luciferase, serves as a proxy for viable cell number.
Assay [14] is described as follows: CellTiter-Glo luminescent readout of SW480 viability loss, NPC library primary (AID 1117343;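 active = compounds that lower viability of the colon cancer cells in the luminescence readout, with no numeric limit stated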). To be noted: CellTiter-Glo luminescence; at 20 µM (top of the series).
Assay [15] can be described thus: decreased DLD-1 cellular survival, CellTiter-Glo luminescent readout, NPC compound collection, primary HTS (AID 1117346;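 active = compounds that lower survival of DLD-1 colon cancer cells in the luminescence readout, no cutoff given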). Conditions: DLD-1 viability, CellTiter-Glo luminescence; at 20 µM (top of the series).

Molecules are shown by their SMILES. Several values for one entry are separate records, joined by “and”; a condition that tells them apart may be missing. Equal values may be shown once. Activity calls are given as the source filed them. Unless noted, no rule for the calls is given here.

On to `CN1CCC(=C2c3ccccc3C=Cc3ccccc32)CC1`, for which the inhibition (as a rule, the change of the read-out against control, counted positive when it falls) in assay [1] was -1% (inactive); in [4], -2.84% (inactive); in assay [5] it was -0.39% (inactive). Also, the fluorescence ratio (interference) in assay [2] is 1 (inactive). The fluorescence ratio in [3] was 0.97 (inactive); in [6] it was 0.96 (inactive). The z-score in assay [7] is -0.162 (inactive). Besides, the nuclear beta-catenin stimulation is 3.3% (inactive) in assay [8] (at 10 µM) and 1.3% in assay [8] (stimulation, at 2 µM). In addition, the insulin secretion stimulation in assay [9] was 0.2% (inactive). Besides, in assay [10], the viability decrease is 48.8% (inactive). Further, the tube area decrease in assay [11] was 43.3% (active). In addition, in assay [12], the GLP1 secretion stimulation was 11.9% (inactive). In addition, in assay [13], the inhibition of viability is 39% (inactive). The figures for the viability decrease (inhibition) in assay [14] and in assay [15] were 100% (active) and 31.8% (inactive), respectively.
Take `Cc1ncc([N+](=O)[O-])n1CC(O)CCl` (stereo unspecified): the fluorescence ratio in [3] and in assay [6] was 0.99 (inactive) in each case. For the same compound, the inhibition in assay [4] was 5.94% (inactive); in [5] it was 0.67% (inactive). In addition, the z-score in assay [7] is -0.43 (inactive). Besides, the nuclear beta-catenin stimulation in [8] (at 10 µM) is 0.8% (inactive); in assay [8] (stimulation, at 2 µM) it was 1.1%. In assay [9], the insulin secretion stimulation is -1.6% (inactive). The viability decrease in [10] was -3.65% (inactive). Also, the tube area decrease in assay [11] was -4.9% (inactive). In [12], the GLP1 secretion stimulation is -0.1% (inactive). The inhibition of viability in assay [13] is 0.2% (inactive). The viability decrease (inhibition) was -45.6% (inactive) in assay [14] and -4.95% (inactive) in [15].
For the compound `CCN(CC)CCNC(=O)c1cc(Cl)c(N)cc1OC`, the inhibition was -4% (inactive) in [1], -3.18% (inactive) in assay [4] and -0.48% (inactive) in assay [5]. Also, the fluorescence ratio (interference) in assay [2] was 1 (inactive). Besides, the fluorescence ratio in assay [3] was 1.01 (inactive); in [6] it was 0.98 (inactive). The nuclear beta-catenin stimulation is 0.2% (inactive) in assay [8] (at 10 µM) and -1.4% in [8] (stimulation, at 2 µM). Further, in assay [9], the insulin secretion stimulation was 3.1% (inactive). Moreover, the viability decrease in assay [10] was -11.3% (inactive). Further, the tube area decrease in assay [11] was 12.6% (inactive). The GLP1 secretion stimulation in [12] was 0.3% (inactive). The inhibition of viability in [13] was -2.1% (inactive). In addition, the viability decrease (inhibition) in assay [14] is -17.7% (inactive); in assay [15] it was 6% (inactive).
As for `CC(=O)NS(=O)(=O)c1ccc(N)cc1`, the fluorescence ratio in [3] was 1.03 (inactive); in assay [6], 1.01 (inactive). Moreover, the inhibition was -5% (inactive) in assay [4] and -5.05% (inactive) in assay [5]. Also, the nuclear beta-catenin stimulation in assay [8] (at 10 µM) is -0.3% (inactive); in assay [8] (stimulation, at 2 µM) it was -0.1%. The insulin secretion stimulation in assay [9] is -1.9% (inactive). Besides, in [10], the viability decrease was -5.2% (inactive). The tube area decrease in assay [11] was 14.5% (inactive). In assay [12], the GLP1 secretion stimulation is -1.7% (inactive). The inhibition of viability in assay [13] is 1.2% (inactive). For the same compound, the viability decrease (inhibition) in assay [14] is -3.2% (inactive); in [15] it was -1.3% (inactive).
As for `COc1cccc2c1C(=O)c1c(O)c3c(c(O)c1C2=O)C[C@@](O)(C(=O)CO)C[C@@H]3O[C@H]1C[C@H](N)[C@H](O)[C@H](C)O1`, the fluorescence ratio was 0.07 (active) in assay [3] and 0.4 (active) in [6]. In addition, the inhibition was 7.52% (inactive) in [4] and 90% (active) in assay [5]. Also, in assay [7], the z-score is 0.436 (inactive). Also, the nuclear beta-catenin stimulation in assay [8] (at 10 µM) is 28.9% (inactive); in assay [8] (stimulation, at 2 µM), 27.7%. Besides, in [9], the insulin secretion stimulation is 4% (inactive). Further, the viability decrease in [10] is -114% (inactive). Moreover, the tube area decrease in assay [11] was 22.7% (active). Further, the GLP1 secretion stimulation in [12] is 3% (inactive). In assay [13], the inhibition of viability is 40.6% (inactive). Further, the viability decrease (inhibition) was 99.3% (active) in [14] and 82.4% (active) in assay [15].
As for `C[C@]12C[C@H](O)[C@H]3[C@@H](CCC4=CC(=O)CC[C@@]43C)[C@@H]1CC[C@@H]2C(=O)CO`, the inhibition in assay [1] was 0% (inactive); in assay [4], -1.97% (inactive); in [5], 1.97% (inactive). Further, the fluorescence ratio (interference) in assay [2] was 1 (inactive). Moreover, the values for the fluorescence ratio in assay [3] and in assay [6] were 1.01 (inactive) and 0.99 (inactive), respectively. Besides, the nuclear beta-catenin stimulation in [8] (at 10 µM) is 0% (inactive); in assay [8] (stimulation, at 2 µM) it was -1.4%. Further, the insulin secretion stimulation in [9] is 1.6% (inactive). The viability decrease in [10] is -24.9% (inactive). For the same compound, the tube area decrease in assay [11] is 9.5% (inactive). Also, in [12], the GLP1 secretion stimulation is 0.3% (inactive). In addition, the inhibition of viability in assay [13] was -2.93% (inactive). Also, the viability decrease (inhibition) in [14] was 37.4% (inactive); in [15] it was 8.6% (inactive).
Consider `Cc1nccn1CC1CCc2c(c3ccccc3n2C)C1=O` (stereo unspecified), for which the fluorescence ratio is 0.99 (inactive) and 1.12 (inactive) in [3]; 0.97 (inactive) and 1.02 (inactive) in assay [6]. Further, the inhibition in assay [4] was 0.4% (inactive) and -4.09% (inactive); in [5], 3.75% (inactive) and 1.05% (inactive). In addition, the z-score in [7] is -0.188 (inactive). Also, the nuclear beta-catenin stimulation was -0.2% (inactive) in assay [8] (at 10 µM) and 1.9% in [8] (stimulation, at 2 µM). The insulin secretion stimulation in assay [9] is -1.6% (inactive). Besides, the viability decrease in [10] is -7% (inactive). In assay [11], the tube area decrease is 1.5% (inactive). Also, in assay [12], the GLP1 secretion stimulation is -1.9% (inactive). Also, the inhibition of viability in assay [13] was 24.8% (inactive). Also, the viability decrease (inhibition) in assay [14] was -3.2% (inactive); in [15], -8% (inactive).

These data come from PubChem BioAssay.
